# This is a sample that favours compounds with a hit; in the whole collection about 5.7% have one here.
# GRIN3A LBD mod – NR3A (human) ligand-binding domain modulation; NR3A LBD differential scanning fluorimetry, Tm shift; 0% = protein alone, 100% = glycine-bound protein; actives 2.5% (n = 340,000); Tm shift relative to glycine control, % at 25 µM;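 active = melting temperature shift of at least 10% of the positive control shift, at one fixed dose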
# rCAG RNA binder – binds r(CAG) RNA repeats | r(CAG) RNA repeat, TO-PRO-1 dye displacement fluorescence | inhibition, % at 3 µM | actives 1.3% (n = 370,000) | AID 651821;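 active = inhibition above the plate cutoff, the mean of all test compounds on that plate plus 3 SD, cut at about 35% in these data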;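 note: 0% = DMSO alone and 100% = 100 µM mitoxantrone as full dye displacement; higher means more dye released from RNA so lower well fluorescence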
# FAS-TE inh – inhibitors of human fatty acid synthase thioesterase domain; P49327; recombinant FAS-TE, OMFH fluorogenic substrate, fluorescence endpoint; inhibition, % at 15 µM; actives 0.67% (n = 360,000); AID 602261;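 active = compounds whose normalised, plate-corrected inhibition of enzyme fluorescence in the single-dose primary screen is 50% or more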;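 note: 0% = DMSO with enzyme and 100% = substrate without enzyme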
# MPTP inh – blocks calcium-induced mitochondrial swelling. isolated mouse mitochondria, Ca2+ swelling absorbance, 30 min. inhibition, % at 10 µM. actives 1.4% (n = 360,000). AID 602449;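 active = inhibition of 50% or more, scaled per plate between neutral and stimulator controls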;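 note: 0% = DMSO wells given calcium and 100% = 1 mM EGTA wells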
# Myeloid diff MLP – myeloid differentiation induction. actives 1% (n = 360,000). calls only at 10 µM. AID 624256. ER-HoxA9 myeloid progenitors, lysozyme-GFP differentiation, flow cytometry;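 active = normalized GFP-positive differentiation at or above the plate's own cutoff, the solvent-only control mean plus 3 SD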;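 note: cells exposed to compound for four days before flow analysis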
# The depositor's hits bear a star; i = inactive; ? = inconclusive; / = no result shown; + = active, no number.
SMILES,GRIN3A LBD mod,rCAG RNA binder,FAS-TE inh,MPTP inh,Myeloid diff MLP
Cc1ccc(-c2nc3ccccc3o2)cc1NC(=S)NC(=O)/C=C/c1ccco1,-23.1,25.2,17.2,0.4,i
Cc1ccc(/C=N/Nc2ccc(C(=O)O)cc2)s1,2.1,24.0,-0.5,0.2,i
Cc1cc(/C=C2\C(=N)N3C(SCc4ccccc4)=NSC3=NC2=O)c(C)n1Cc1ccccc1,14.0*,5.5,-2.4,16.2,i
CSc1ncnc2ncn(C)c12,3.3,0.2,-6.6,1.2,i
COc1ccc(/C=C(\NC(=O)c2ccc(C)cc2)C(=O)NCCN2CCOCC2)cc1,-0.9,1.4,0.1,-0.5,i
Cc1ccccc1NC(=O)COC(=O)c1ccc(S(=O)(=O)N2CCCC2)cc1,4.6,0.3,-7.5,-1.5,+
Cc1nn(CCC(=O)N2CCN(S(=O)(=O)c3ccccc3)CC2)c(C)c1C,1.6,-2.9,-3.6,-1.9,/
CCOc1ccc(CN(C)CC(=O)Nc2ccc([N+](=O)[O-])cc2Cl)cc1,-2.4,-1.1,42.0,5.8,+
C[C@H]1COc2cccc(N3CCCC3)c2S(=O)(=O)N1,/,0.7,/,/,/
O=C(CS(=O)(=O)c1c[nH]c2ccccc12)Nc1ccc(F)cc1,13.4*,2.5,-7.9,-0.7,i
COc1ccc(/C=C/C(=O)c2ccc(O)cc2)cc1CN1CCOCC1,-1.1,1.9,-5.9,0.2,+
NS(=O)(=O)c1ccc(NC(=O)c2ccc(CNS(=O)(=O)c3cc(C(F)(F)F)ccc3Cl)cc2)cc1,29.6*,3.8,-3.9,4.5,i
Cc1ccc2c(c1)c1c3n2CCCNC3CCC1 (stereo not given),0.9,2.8,-5.9,-5.4,i
Cc1cccc(C)c1NC(=O)C(C1CC1)n1c(-c2ccc(-c3ccccc3)cc2)nc2ccccc21 (stereo not given),/,11.6,/,-0.6,i
C[C@@H]1ON(C)[C@H]2C[C@H]3c4cc(-c5ccc(F)cc5)ccc4CCN3C[C@@H]12,/,2.8,/,/,/
COc1ccc(/C=N\NS(=O)(=O)c2ccc(Br)cc2)cc1COc1ccccc1[N+](=O)[O-],25.0*,10.3,13.9,-0.7,i
CCC(CO)Nc1cccc2c1S(=O)(=O)N(Cc1cn(Cc3ccc(F)cc3)nn1)Cc1ccccc1O2 (stereo not given),/,5.5,/,/,/
O=C(COC(=O)c1cnccn1)c1ccc(OC(=O)c2ccccc2)cc1,-0.7,1.3,-4.8,-0.4,i
C/C(=C\C(=O)c1ccc(F)cc1)NCc1ccc2c(c1)OCO2,14.5*,6.6,10.5,-0.5,i
COc1cc(/C=N/NC(=O)c2cccc(C(=O)N/N=C/c3ccc(O)c(OC)c3)n2)ccc1O,-1.6,7.3,-0.5,-0.6,i
CCOC(=O)C1=CCN(S(=O)(=O)c2ccc(Cl)cc2)C1c1cccc(Br)c1 (stereo not given),/,2.3,/,/,/
Cc1ccc(NCN2C(=O)c3ccccc3C2=O)c(C)n1,/,-0.1,/,/,/
CC1=NN(c2ccccc2)C(=O)/C1=C/c1ccc[nH]1,17.2*,6.3,-8.4,0.1,i
C=CCO[C@H]1CN(C(=O)OC)[C@@H]2C[C@H]1Oc1ccccc12,/,-1.5,/,/,/
CCOc1ccc(-c2c(C(=O)N/N=C/c3c[nH]c4ccccc34)nnn2-c2nonc2N)cc1,32.4*,15.2,12.6,0.9,i
SMILES,GRIN3A LBD mod,rCAG RNA binder,FAS-TE inh,MPTP inh,Myeloid diff MLP
O=C1c2ccccc2C(=O)N1CCOc1cccc(Br)c1,11.1*,-2.9,26.5,1.1,i
Cc1cc(C)c(-c2csc(NC(=O)/C=C/c3cccs3)n2)c(C)c1,0.3,8.5,24.7,11.7,+
CC1=CC(=C(C#N)C#N)C=C(C)N1CCN1CCN(C(=O)Nc2ccc(Cl)c(Cl)c2)CC1,17.8*,3.9,-0.7,8.5,i
Cc1ccc(C(=O)Oc2ccc([N+](=O)[O-])cc2)cc1S(=O)(=O)N1CCCCCC1,12.7*,2.0,40.9,1.1,i
CCOC(=O)c1sc(Nc2ccccc2Cl)nc1C,3.0,-1.6,18.6,2.7,i
Cc1ccc(NCN2C(=O)C(=O)c3ccccc32)nc1,13.1*,0.3,-9.5,1.2,?
COc1cc(/C=C/C(=O)c2ccc(NS(=O)(=O)c3ccc(C)cc3)cc2)ccc1OC(F)F,22.9*,19.1,10.0,3.2,i
O=c1[nH]c2ccccc2nc1-c1nnnn1C1CCCC1,/,4.6,-6.4,-1.0,i
Cc1nnc(N2C(=O)C(O)=C(C(=O)c3ccco3)C2c2ccc(F)cc2)s1 (stereo not given),0.1,1.8,-7.7,-1.8,i
O=C(NCc1ccccc1Cl)c1ccc(S(=O)(=O)N2CCCC2)cc1,2.3,-0.6,3.4,-0.9,i
CC(=O)/C(N)=N/Nc1cccc(Cl)c1,20.3*,1.8,-3.7,6.9,i
O=C(N/N=C/c1ccccn1)c1c[nH]c2ccccc12,4.4,0.3,-6.6,2.3,i
CCOC(=O)c1nc2cc3n(c(C)c-2c1C)C(C)C(C)=C3C (stereo not given),-8.3,5.3,-7.3,0.1,i
COc1ccc(NC(=O)Nc2ccc3c(c2)CCC3)cc1,14.2*,-1.3,-5.3,0.2,i
CCc1ccc(C2=NN(S(C)(=O)=O)C(c3cccs3)C2)cc1 (stereo not given),-4.3,3.4,-6.0,2.9,+
COC(=O)[C@H]1Cc2c([nH]c3ccccc23)[C@H](c2ccccc2)N1,10.0*,-3.6,-1.8,1.8,i
Cc1cccc(-c2noc(CCC(=O)N3CCN(c4cc(C)ccc4C)CC3)n2)c1,16.8*,4.4,33.1,0.6,i
Cc1ccccc1S(=O)(=O)N(C)C[C@@H]1OCc2cn(nn2)CCCC(=O)N([C@@H](C)CO)C[C@H]1C,/,2.0,/,/,/
CC1(C(=O)NCc2ccc(F)c(F)c2)Cc2c(-c3cccc(C(N)=O)c3)ccnc2O1 (stereo not given),/,2.1,-1.1,-0.1,i
CC(=O)Nc1ccc(-c2csc(Nc3cc(C)ccn3)n2)cc1,24.7*,11.3,15.0,0.1,i
Cc1nc(NCCNC(=O)c2ccco2)c2c(C)c(C)sc2n1,13.9*,3.7,-9.9,-4.0,i
O=C(NCCc1nc2ccccc2[nH]1)c1cc([N+](=O)[O-])cc([N+](=O)[O-])c1,11.1*,0.3,0.1,1.7,i
COc1cc(/C=C(\C#N)C(=O)Nc2cc(C(F)(F)F)ccc2Cl)ccc1OCC(=O)Nc1cccc(C(F)(F)F)c1,0.9,14.4,-10.5,-2.1,i
COC(=O)CC#C[C@H](C)[C@@H](NS(C)(=O)=O)C(C)(C)COCc1ccccc1,/,1.0,/,/,/
COc1cc2c(cc1OC)C(c1ccc(Br)cc1)NCC2 (stereo not given),-0.2,-3.0,0.3,1.6,i
CN(C)c1ccc(Nc2ccc([N+](=O)[O-])cn2)cc1,-1.2,3.9,5.6,2.9,i
CCCc1c(C(=O)N/N=C/c2cccc3ccccc23)nnn1-c1nonc1N,39.5*,4.2,-1.5,0.8,i
